{
  "source": "paper PMC4336329",
  "about": "(PLoS ONE, 2015)",
  "note": "Screen size: about 310,000 compounds; about 14,000 (4.5%) showed an effect of 50% or more. The effect is printed as a negative number. What follows is part of a selection rich in strong results, with near analogues and random picks from the rest.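 Also: peak tail current of the secondary pulse compared with the same well before compound.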",
  "data": [
    {"biological_target": "human ether-à-go-go-related gene (hERG) potassium channel (human, UniProt Q12809)", "sequence (Q12809 whole entry, looked up)": "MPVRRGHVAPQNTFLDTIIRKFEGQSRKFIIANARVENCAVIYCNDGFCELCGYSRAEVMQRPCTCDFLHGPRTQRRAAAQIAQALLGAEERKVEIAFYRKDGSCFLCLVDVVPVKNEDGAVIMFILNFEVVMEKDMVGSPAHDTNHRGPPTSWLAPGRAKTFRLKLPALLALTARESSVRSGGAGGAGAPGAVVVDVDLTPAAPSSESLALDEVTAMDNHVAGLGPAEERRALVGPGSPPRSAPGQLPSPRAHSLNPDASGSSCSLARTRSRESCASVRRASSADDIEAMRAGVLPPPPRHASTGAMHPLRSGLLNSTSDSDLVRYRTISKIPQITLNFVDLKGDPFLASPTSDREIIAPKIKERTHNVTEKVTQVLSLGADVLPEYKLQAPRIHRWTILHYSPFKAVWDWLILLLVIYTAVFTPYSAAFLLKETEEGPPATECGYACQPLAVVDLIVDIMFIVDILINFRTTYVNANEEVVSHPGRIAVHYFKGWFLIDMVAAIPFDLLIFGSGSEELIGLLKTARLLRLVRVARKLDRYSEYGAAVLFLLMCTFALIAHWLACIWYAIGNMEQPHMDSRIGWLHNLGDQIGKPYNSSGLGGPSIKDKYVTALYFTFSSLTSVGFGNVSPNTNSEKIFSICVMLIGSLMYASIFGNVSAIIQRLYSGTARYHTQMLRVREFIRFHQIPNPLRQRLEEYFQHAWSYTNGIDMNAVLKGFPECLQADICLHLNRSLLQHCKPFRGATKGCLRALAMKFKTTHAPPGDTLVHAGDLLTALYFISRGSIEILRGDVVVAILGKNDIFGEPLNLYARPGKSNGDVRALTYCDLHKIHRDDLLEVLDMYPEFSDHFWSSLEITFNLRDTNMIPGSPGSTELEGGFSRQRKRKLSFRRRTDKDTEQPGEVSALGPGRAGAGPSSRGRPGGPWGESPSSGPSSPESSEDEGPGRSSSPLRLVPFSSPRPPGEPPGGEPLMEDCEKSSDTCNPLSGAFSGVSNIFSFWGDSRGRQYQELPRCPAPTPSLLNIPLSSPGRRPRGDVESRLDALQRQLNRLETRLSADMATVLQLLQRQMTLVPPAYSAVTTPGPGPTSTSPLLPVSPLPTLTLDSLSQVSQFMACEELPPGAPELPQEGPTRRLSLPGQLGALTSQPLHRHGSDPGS", "assay": "primary screen, population patch clamp on CHO cells stably expressing hERG; higher = less effect of the substance", "units": {"hERG current change (%, negative = inhibition) at 10uM": "%"}, "values": [
      {"molecule": "COc1ccccc1CC(=O)N1CCN(c2ccccc2)CC1", "hERG current change (%, negative = inhibition) at 10uM": 9.19},
      {"molecule": "Cc1ccc(-c2nnc3n2N=C(c2ccc(Br)cc2)CS3)cc1", "hERG current change (%, negative = inhibition) at 10uM": -1.26},
      {"molecule": "Cc1cc(N2CCN(c3ccccc3)CC2)nc(NCc2ccccc2)n1", "hERG current change (%, negative = inhibition) at 10uM": 4.25},
      {"molecule": "CN1CCN(C2Cc3ccc(F)cc3Sc3cc(F)c(Cl)cc32)CC1.CS(=O)(=O)O.O", "note": "(stereo not shown)", "hERG current change (%, negative = inhibition) at 10uM": -77.3},
      {"molecule": "CCOC(=O)COc1cc(OCC(=O)OCC)c2c(=O)cc(-c3ccccc3)oc2c1", "hERG current change (%, negative = inhibition) at 10uM": -62.6},
      {"molecule": "CCCCN(CC)C(=O)Cn1cnc2ccc(S(=O)(=O)N3CCC(C)CC3)cc2c1=O", "hERG current change (%, negative = inhibition) at 10uM": -57},
      {"molecule": "O=C(CSc1nc2ccccc2c(=O)n1Cc1ccco1)N1CCCC1", "hERG current change (%, negative = inhibition) at 10uM": -77.1},
      {"molecule": "CCOC(=O)c1cccc(NC(=O)CSc2nnc(COc3ccc(Cl)cc3)o2)c1", "hERG current change (%, negative = inhibition) at 10uM": 16.3},
      {"molecule": "CCCCOc1ccc(/C(O)=C2/C(=O)C(=O)N(CCCOC)C2c2ccncc2)cc1", "note": "(stereo not shown)", "hERG current change (%, negative = inhibition) at 10uM": 18.2},
      {"molecule": "COc1ccccc1N(CC(=O)NC(C)(C)C)C(=O)CCC(=O)Nc1nccs1", "hERG current change (%, negative = inhibition) at 10uM": -36.5},
      {"molecule": "CCCc1cc(=O)oc2cc(OCC(=O)N3CCC(C(=O)O)(c4ccccc4)CC3)ccc12", "hERG current change (%, negative = inhibition) at 10uM": 6.41},
      {"molecule": "O=C(CN1CCCCC1)Nc1cc(S(=O)(=O)N2CCOCC2)ccc1N1CCCC1", "hERG current change (%, negative = inhibition) at 10uM": 6.08},
      {"molecule": "CC(C(=O)N1CCc2ccccc21)N(C)CC(=O)Nc1ccc(F)cc1", "note": "(stereo not shown)", "hERG current change (%, negative = inhibition) at 10uM": -47.9},
      {"molecule": "CCN(CC)CCOc1ccc2c(c1)C(=NO)c1cc(OCCN(CC)CC)ccc1-2.Cl", "hERG current change (%, negative = inhibition) at 10uM": -16.4},
      {"molecule": "O=c1[nH]c(=S)n(C2CC2)c(O)c1C=Nc1cccc(C(F)(F)F)c1", "hERG current change (%, negative = inhibition) at 10uM": 12.8},
      {"molecule": "Cc1nnc(SCC2=C(C(=O)O)N3C(=O)C(NC(=O)Cn4ncc(Cl)c4C)C3SC2)s1", "note": "(stereo not shown)", "hERG current change (%, negative = inhibition) at 10uM": 26.9},
      {"molecule": "O=C(c1ccco1)N(Cc1ccc(Cl)cc1)C1CCS(=O)(=O)C1", "note": "(stereo not shown)", "hERG current change (%, negative = inhibition) at 10uM": -11.6},
      {"molecule": "NC(=O)CSc1cn(Cc2ccc(F)cc2)c2ccccc12", "hERG current change (%, negative = inhibition) at 10uM": 2.24},
      {"molecule": "CCCCNC(=O)c1ccccc1Cl", "hERG current change (%, negative = inhibition) at 10uM": 21.5},
      {"molecule": "CCN(CC)CCNC(=O)Cn1cnc2sc(C)c(S(=O)(=O)N3CC(C)CC(C)C3)c2c1=O", "note": "(stereo not shown)", "hERG current change (%, negative = inhibition) at 10uM": 24.8},
      {"molecule": "Cc1nc(-c2ccc(Cl)cc2)sc1C1(C)CC(c2ccc(OC(F)(F)F)cc2)=NO1", "note": "(stereo not shown)", "hERG current change (%, negative = inhibition) at 10uM": 10.3},
      {"molecule": "Cc1nc2c(c(=O)n1CCC1=CCCCC1)c1nc3ccccc3nc1n2/N=C/c1ccco1", "hERG current change (%, negative = inhibition) at 10uM": -22},
      {"molecule": "O=C(NCc1cccs1)c1cc2c(s1)-c1ccccc1OC2", "hERG current change (%, negative = inhibition) at 10uM": 1.42},
      {"molecule": "CCOC(=O)N1CCN(CC(O)COc2cc(C)cc(C)c2)CC1.Cl", "note": "(stereo not shown)", "hERG current change (%, negative = inhibition) at 10uM": -12.7},
      {"molecule": "O=C(CC1SC(=Nc2ccccc2F)N(CCN2CCOCC2)C1=O)Nc1ccc(F)cc1F", "note": "(stereo not shown)", "hERG current change (%, negative = inhibition) at 10uM": -13.1},
      {"molecule": "O=C(Nc1cccc(NC(=O)c2ccccc2Cl)c1)c1cccs1", "hERG current change (%, negative = inhibition) at 10uM": 2.54},
      {"molecule": "O=C(NCC1CCCO1)c1cccc(Oc2c(Cl)cccc2[N+](=O)[O-])c1", "note": "(stereo not shown)", "hERG current change (%, negative = inhibition) at 10uM": -0.562},
      {"molecule": "CCOC(=O)c1c(NC(=S)Nc2ccccc2)sc2c1CCN(CC)C2", "hERG current change (%, negative = inhibition) at 10uM": -81.5},
      {"molecule": "O=C(C1CCN(C2CCN(Cc3ccc4c(c3)CCO4)CC2)CC1)N1CCOCC1", "hERG current change (%, negative = inhibition) at 10uM": -26.6},
      {"molecule": "Cc1c(NC(=O)COC(=O)/C=C/c2ccc(Cl)cc2)c(=O)n(-c2ccccc2)n1C", "hERG current change (%, negative = inhibition) at 10uM": 28.5},
      {"molecule": "CCCN(CCC(=O)Nc1cc(OC)cc(OC)c1)CC1CC1.Cl", "hERG current change (%, negative = inhibition) at 10uM": -12.1},
      {"molecule": "O=C(O)c1ccc(NS(=O)(=O)c2cccc(C(=O)Nc3ccc([N+](=O)[O-])cc3)c2)cc1", "hERG current change (%, negative = inhibition) at 10uM": 18.8},
      {"molecule": "COc1cc([N+](=O)[O-])ccc1NC(=O)NCc1ccccn1", "hERG current change (%, negative = inhibition) at 10uM": 11.7},
      {"molecule": "O=C(c1ccc(CS(=O)(=O)c2ccc(Br)cc2)o1)N1CCN(c2ccccn2)CC1", "hERG current change (%, negative = inhibition) at 10uM": -36},
      {"molecule": "CCOc1ccccc1C(=O)N(C)CC(=O)Nc1ccc(OC)cc1", "hERG current change (%, negative = inhibition) at 10uM": 12},
      {"molecule": "CCOc1ccccc1CN1CCC(O)CC1", "hERG current change (%, negative = inhibition) at 10uM": 12.1},
      {"molecule": "CC(=O)c1ccc(N2CCN(C(=O)c3cn(Cc4ccccc4)nc3-c3cccnc3)CC2)c(F)c1", "hERG current change (%, negative = inhibition) at 10uM": -50.2},
      {"molecule": "CN1CCN(C(=O)CN(Cc2ccccc2)S(C)(=O)=O)CC1", "hERG current change (%, negative = inhibition) at 10uM": 25.7},
      {"molecule": "COc1cc(NC(=O)CN2C3CCC2CC(O)(c2cccnc2)C3)cc(OC)c1", "note": "(stereo not shown)", "hERG current change (%, negative = inhibition) at 10uM": -60.9},
      {"molecule": "COc1ccccc1C1CCN(Cc2cccc3ccccc23)CC1", "hERG current change (%, negative = inhibition) at 10uM": -13.9},
      {"molecule": "COc1ccc(CN2C=C3C(=O)C(C)(OC(=O)CCc4ccccc4)C(=O)C=C3C=C2c2ccc(C#N)cc2)cc1", "note": "(stereo not shown)", "hERG current change (%, negative = inhibition) at 10uM": -31.7},
      {"molecule": "CCOC(=O)c1cnc2c(C)cc(C)cc2c1Nc1ccc(S(=O)(=O)Nc2ncccn2)cc1", "hERG current change (%, negative = inhibition) at 10uM": -0.317},
      {"molecule": "CN(CCO)CC(O)CN(c1ccccc1)c1ccccc1.Cl", "note": "(stereo not shown)", "hERG current change (%, negative = inhibition) at 10uM": -52.1}
    ]}
  ]
}
